The source of these data is PubChem BioAssay AID686978 (National Center for Advancing Translational Sciences (NCATS), 2013).

Hit rate of the full screen: of about 420,000 compounds, about 64,000 (15%) were called active. Roughly 27% stayed inconclusive and do not appear here. These entries were drawn from the full list. A number with no mark means an inactive call. Calls follow the shape of the dose curve; as a rule, active = well fitted inhibition curve with a large enough effect; inconclusive = small, poorly fitted or top-dose-only effect; inactive = flat fitted curve, though single readings scatter.
% is scaled to controls: 0 for no effect and ±100 for the full control effect; potency is read from the fitted curve at half-maximal effect.

This experiment in a line: qHTS for Inhibitors of human tyrosyl-DNA phosphodiesterase 1 (TDP1): qHTS in cells in absence of CPT. Also: nearly all actives have a fitted effect of over 55% in size. The note with it: DT40 Tdp1-/- hTDP1 cells, no CPT, ATP luminescence, 48 h; activity change, negative = growth inhibition: at 46.2 µM (top of the series). The procedure, abridged: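 Seeded 400 DT40-hTDP1 cells/well (vehicle DMSO, no 20 nM CPT); pinned compounds; ≥48 hr at 37 °C; CellTiter-Glo luminescence as viability measure.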
Consider `Cc1nc(NCc2ccccc2)c(C(N)=O)c2c1COC(C)(C)C2`, for which the “activity change, negative = growth inhibition” value is -11.4%.

Turning to `Cn1c(CSCC(=O)Nc2ccccc2)nnc1SCc1ccccc1`, the “activity change, negative = growth inhibition” value was -16.4%.

With `Cc1ccc(Cl)c(OCC(=O)N2CCc3ccccc3C2)c1`, the “activity change, negative = growth inhibition” value is -4.58%.

Turning to `CCN1/C(=C/c2ccc3ccc(C)cc3[n+]2CC)Sc2ccccc21`, the Potency was 2.06 µM (active).

For `NCCCC[C@@H]1NC(=O)[C@H](CCC(=O)O)NC(=O)c2cc([N+](=O)[O-])cc(I)c2NCC[C@@H](C(N)=O)NC1=O`, the “activity change, negative = growth inhibition” value is -1.72%.

`O=C(O)c1ccc(NC(=O)C2CCCCC2)cc1`: the “activity change, negative = growth inhibition” value was -7.37%.

As to `CCC(Oc1ccccc1)C(=O)NCc1cccnc1` (stereo not drawn), the “activity change, negative = growth inhibition” value is -9.49%.

Consider `O=C1NC(Cc2ccccc2)c2nc3ccc(Br)cc3c(=O)n2-c2cc3ccccc3cc21` (stereo not drawn), for which the Potency was 7.31 µM (active).

Take `Cc1ccc(-c2nc(-c3ccncc3)no2)c(C)c1`: the “activity change, negative = growth inhibition” value is 2.69%.

On to `Cc1ccc2nc(/C(C#N)=C/c3ccccc3F)[nH]c2c1`, for which the Potency was 18.4 µM (active).

On to `O=S(=O)(Nc1ccc2cn[nH]c2c1)c1ccccc1`, for which the “activity change, negative = growth inhibition” value is -22.4%.

As to `CCn1c(SCC(=O)Nc2ccc3c(c2)OCCO3)nnc1C(C)C`, the “activity change, negative = growth inhibition” value was -12.3%.

As for `CC(C)(C)NC(=O)COc1ccc(CNc2ccc3[nH]c(=O)[nH]c3c2)cc1`, the “activity change, negative = growth inhibition” value was -19.9%.

With `Nc1ncnc2c1ncn2[C@@H]1O[C@H](C(=O)N2CCCN(Cc3ccccc3F)CC2)[C@@H](O)[C@H]1O`, the “activity change, negative = growth inhibition” value was -25.2%.

`CC1CC(C)CN(CCC(=O)Nc2ccc3c(c2)CCC3)C1` (stereo not drawn): the “activity change, negative = growth inhibition” value is -21.9%.

For `O=C(O)C1OC(C(=O)O)C2C1C(F)(F)C2(F)F` (stereo not drawn), the “activity change, negative = growth inhibition” value is 0.936%.

For `CCCc1nc2c([nH]1)C(c1cccnc1)C(C#N)=C(N)O2` (stereo not drawn), the “activity change, negative = growth inhibition” value is -10.3%.

On to `CCOc1ccccc1/C=N/NC(=O)CNC(=O)COc1ccccc1`, for which the “activity change, negative = growth inhibition” value is -22.7%.

As to `O=C(CC1CCCCC1)NCc1ccco1`, the “activity change, negative = growth inhibition” value was -7.57%.

For the compound `COc1ccc(C)cc1NC(=O)CSc1cccc[n+]1[O-]`, the “activity change, negative = growth inhibition” value was -5.31%.

Regarding `CC(=O)N1Cc2cc(C(=O)NCc3cccc(F)c3)nc(-c3cccc(C4=CCCCC4)c3)c2[C@H]1CCO`, the Potency was 16.4 µM (active).

As for `C#CCOCCOCCOCCNc1nc(N2CCN(C(=O)Cn3cc(CCO)nn3)CC2)nc(N2CCN(C(=O)Cn3cc(CCCN=C(N)N)nn3)CC2)n1`, the “activity change, negative = growth inhibition” value is -0.16%.

On to `COc1ccc(NC(=O)Cn2ncn3c(cc4ccccc43)c2=O)c(OC)c1OC`, for which the “activity change, negative = growth inhibition” value was -14.5%.

As to `CCCC(=O)N1CCC1(C)C(=O)NCc1ccc(C(C)C)cc1` (stereo not drawn), the “activity change, negative = growth inhibition” value is -8.04%.

Turning to `O=C(NCc1ccccc1)C1c2ccccc2OCC(=O)N1C1CC1` (stereo not drawn), the “activity change, negative = growth inhibition” value was -11.1%.

Take `O=C1CC2(CC(c3ccc(Cl)cc3)=NO2)C(=O)N1c1ccccc1` (stereo not drawn): the “activity change, negative = growth inhibition” value is 2.88%.

Consider `Cc1[nH]n(C)c(=O)c1N=Nc1ccc(S(C)(=O)=O)cc1`, for which the “activity change, negative = growth inhibition” value was -14.6%.

Turning to `Cc1cc(C)c(C=NNc2nc3c([nH]2)c(=O)n(C)c(=O)n3C)c(C)c1`, the “activity change, negative = growth inhibition” value was 1.78%.

With `COC(=O)[C@H](CCSC)NC(=O)Nc1ccc(OC)cc1`, the “activity change, negative = growth inhibition” value is 8.53%.

In the case of `COc1cc(OC)c(C2=NOC(C(=O)Nc3c(C)n(C)n(-c4ccccc4)c3=O)C2)cc1Cl` (stereo not drawn), the “activity change, negative = growth inhibition” value was -21.7%.

`C=CCn1c(SCC(=O)Nc2nc3ccccc3s2)nnc1-c1ccccc1O`: the “activity change, negative = growth inhibition” value is -19.3%.

With `Cc1cc(N2CCCC2=O)cc(C)c1S(N)(=O)=O`, the “activity change, negative = growth inhibition” value is -1.77%.

`Cc1ccc(C(=O)N/C(=C/C=C/c2ccccc2)C(=O)NCc2ccco2)cc1`: the “activity change, negative = growth inhibition” value is -28.7%.

With `COc1ccc(-c2cc(C(=O)N(C)CC(=O)Nc3ccccc3Cl)c3ccccc3n2)cc1OC`, the Potency is 9.2 µM (active).

Turning to `O=C(Nc1cccc(Cl)c1)c1cncn1-c1ccc(F)cc1`, the “activity change, negative = growth inhibition” value is -3.19%.

In the case of `Cc1cc(C)c(NC(=S)N2CCCC2C(=O)O)c(C)c1` (stereo not drawn), the “activity change, negative = growth inhibition” value is -5.64%.

As for `CN(c1ccccn1)c1ncnc2[nH]ncc12`, the “activity change, negative = growth inhibition” value was 18.8%.

Consider `Cc1ccc2nc3n(c(=O)c2c1)CCC3`, for which the “activity change, negative = growth inhibition” value was -1.96%.

Turning to `O=c1cc(-c2ccccc2)[nH]c2cc(F)ccc12`, the Potency was 1.03 µM (active).

As to `O=C1/C(=C/c2ccc(F)cc2)SC(=S)N1NS(=O)(=O)c1ccccc1`, the “activity change, negative = growth inhibition” value was -19.1%.

Consider `CCOC(=O)CN/C=C(\C#N)c1ccc(F)cc1`, for which the “activity change, negative = growth inhibition” value is 8.78%.

Consider `Cn1c(=O)c2c(nc(NCc3ccccc3)n2CC(N)=O)n(C)c1=O`, for which the “activity change, negative = growth inhibition” value is -17.3%.

As to `CCCCN(CC)C(=O)c1ccc2c(c1)OCO2`, the “activity change, negative = growth inhibition” value is -22.7%.

Take `COC(=O)c1cccc(N2C(=O)C3C4C=CC(CC4)C3C2=O)c1` (stereo not drawn): the “activity change, negative = growth inhibition” value was -0.408%.

Regarding `Cc1ccc(Cn2c(CCCNC(=O)C3CCCCC3)nc3ccccc32)cc1`, the Potency was 20.6 µM (active).

Turning to `C=C[C@](C)(O)CCC1C(=C)CCC2[C@@](C)(CO)CCC[C@@]12C` (stereo partly drawn), the Potency was 18.4 µM (active).

Take `CC(=O)N1CCc2ccc(N)cc21`: the “activity change, negative = growth inhibition” value is -7.03%.

As to `CC1(C)CC(=O)c2cc(C(=O)NCc3ccccc3)c(=O)[nH]c2C1`, the “activity change, negative = growth inhibition” value was -21.1%.

Regarding `CC(C)OCC(O)CN1CCN(C(c2ccccc2)c2ccccc2)CC1` (stereo not drawn), the “activity change, negative = growth inhibition” value is -29.4%.

As for `S=c1[nH]nc(CSCc2ccc(Cl)cc2Cl)n1-c1ccccc1`, the Potency is 15.8 µM (active).

For `O=C(O)c1ccc(-n2cccc2)cc1O`, the “activity change, negative = growth inhibition” value is 7.21%.

Take `COCCn1c(SC(C)C(=O)NC2CC2)nnc1-c1cccc(C)c1` (stereo not drawn): the “activity change, negative = growth inhibition” value is -19.5%.

Regarding `O=C(CSc1nnc(Nc2ccccc2)s1)Nc1cccnc1Cl`, the “activity change, negative = growth inhibition” value was 6.65%.

As for `Nc1ccccc1/C=N\N=C/c1ccccc1N`, the “activity change, negative = growth inhibition” value was -7.67%.

As for `COc1cccc(C(=O)Nc2ccc3nc4n(c(=O)c3c2)CCCCC4)c1`, the Potency was 20.6 µM (active).

With `O=C(CSc1nnc(CNC(=O)c2ccccc2)n1-c1ccc(F)cc1)Nc1ccccc1F`, the “activity change, negative = growth inhibition” value was -10.5%.

As for `Cc1nc2ccccc2c(C(=O)O)c1-c1ccccn1`, the “activity change, negative = growth inhibition” value was 14.2%.

Turning to `CCC(CC)C(=O)Nc1cccc(C(=O)N2CCCC2)c1`, the “activity change, negative = growth inhibition” value was -15.9%.

Regarding `COc1ccc(-c2ccc3c(c2)C2CC3CCN2CCC#N)cc1` (stereo not drawn), the Potency was 23.1 µM (active).

For `O=C1CC(c2ccccc2)CC2=C1C(c1ccco1)n1nc(C(F)(F)F)nc1N2` (stereo not drawn), the Potency is 14.1 µM (active).

For `CN1CCC[C@@H]1CCO[C@](C)(c1ccccc1)c1ccc(Cl)cc1`, the Potency is 26.6 µM (active).

Regarding `COc1cccc(C(=O)NNC(=O)/C=C/c2ccccc2)c1`, the “activity change, negative = growth inhibition” value is 19.2%.

Turning to `Cc1ccc(OCC(=O)Nc2ccc(-c3nnc(-c4ccco4)o3)cc2)cc1`, the “activity change, negative = growth inhibition” value is -26.1%.
